Holding throughout (conditions): mRNA level, 48 h; actives raise or lower the signal
Read-out in experiment [1]: Fatty acid synthase (Homo sapiens) (UniProt P49327)
Description: LTEA_HepaRG_FASN: Life Technologies and Expression Analysis (LTEA) Assay for Fatty Acid Synthase (FASN) using HepaRG (AID 2283448). The gist of the method: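 Differentiated human HepaRG cells were exposed for 48 h in serum-free induction medium to eight half-log concentrations up to 100 uM in 0.5% DMSO, in duplicate. FASN mRNA was quantified by TaqMan qRT-PCR, normalized to ACTB/GAPDH/POLR2A, and fitted bidirectionally against DMSO.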

Read-out in experiment [2]: Cyclin D2 (CCND2), CCND2 (gene 894)
Description: LTEA_HepaRG_CCND2: Life Technologies and Expression Analysis (LTEA) Assay for Cyclin D2 (CCND2) using HepaRG (AID 2283449).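 Also: CCND2 transcript measured by TaqMan qRT-PCR and normalised to three housekeeping genes.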 The gist of the method: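 Chemicals in 0.5% DMSO, eight half-log concentrations from 100 uM top, were applied in duplicate for 48 h to human HepaRG cells in serum-free induction medium. CCND2 mRNA by TaqMan qRT-PCR, normalised to ACTB/GAPDH/POLR2A; bidirectional fit versus DMSO.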

Read-out in experiment [3]: Cyclin Dependent Kinase Inhibitor 1A (CDKN1A), CDKN1A (gene 1026)
Description: LTEA_HepaRG_CDKN1A: Life Technologies and Expression Analysis (LTEA) Assay for Cyclin Dependent Kinase Inhibitor 1A (CDKN1A) using HepaRG (AID 2283450). In short, it runs like this:
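Differentiated human HepaRG cells, pre-cultured 48 h, were exposed in duplicate for 48 h in serum-free induction medium to eight half-log concentrations up to 100 uM (0.5% DMSO). CDKN1A mRNA was measured by qRT-PCR, normalized to ACTB/GAPDH/POLR2A, bidirectionally fitted versus DMSO.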

Read-out in experiment [4]: Cyclin D1 (CCND1), CCND1 (gene 595)
Description: LTEA_HepaRG_CCND1: Life Technologies and Expression Analysis (LTEA) Assay for Cyclin D1 (CCND1) using HepaRG (AID 2283451).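 As to AC50: TaqMan qRT-PCR transcript level normalised to ACTB GAPDH and POLR2A housekeeping genes.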 The gist of the method: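 Differentiated human HepaRG cells in serum-free induction medium were exposed 48 h to eight half-log concentrations up to 100 uM in 0.5% DMSO; mRNA quantified by TaqMan qRT-PCR, normalized to ACTB, GAPDH, POLR2A, fitted bidirectionally versus DMSO.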

Read-out in experiment [5]: catalase (CAT), CAT (gene 847)
As to the kind of experiment: LTEA_HepaRG_CAT: Life Technologies and Expression Analysis (LTEA) Assay for catalase (CAT) using HepaRG (AID 2283452).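 As to AC50: TaqMan qRT-PCR signal normalized to ACTB GAPDH and POLR2A housekeeping genes.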 In short, it runs like this: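 HepaRG cells in serum-free induction medium, 0.5% DMSO vehicle, exposed 48 h in duplicate over 8 half-log concentrations from 100 uM. CAT mRNA measured by qRT-PCR, normalized to ACTB, GAPDH, POLR2A; bidirectional fit versus DMSO.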

Read-out in experiment [6]: flavin-containing dimethylaniline monooxygenases 3 (FMO3), FMO3 (gene 2328)
Description: LTEA_HepaRG_FMO3: Life Technologies and Expression Analysis (LTEA) Assay for flavin-containing dimethylaniline monooxygenases 3 (FMO3) using HepaRG (AID 2283453). In short, it runs like this: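 HepaRG, 48 h exposure, 8-pt half-log series from 100 uM, 0.5% DMSO vehicle, duplicates; FMO3 transcript by Fluidigm TaqMan qRT-PCR, housekeeping-normalized; gain/loss fit vs DMSO.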

Read-out in experiment [7]: Cytochrome P450 (CYP1A1), CYP1A1 (gene 1543)
Description: LTEA_HepaRG_CYP1A1: Life Technologies and Expression Analysis (LTEA) Assay for Cytochrome P450 (CYP1A1) using HepaRG (AID 2283454). In short, it runs like this:
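Differentiated HepaRG cells in serum-free induction medium were exposed in duplicate for 48 h to eight half-log concentrations up to 100 uM in 0.5% DMSO. CYP1A1 mRNA was quantified by TaqMan qRT-PCR, normalized to ACTB, GAPDH and POLR2A.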

Read-out in experiment [8]: CFLAR gene, CFLAR (gene 8837)
As to the kind of experiment: LTEA_HepaRG_CFLAR: Life Technologies and Expression Analysis (LTEA) Assay for CFLAR gene using HepaRG (AID 2283455). In short, it runs like this:
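Differentiated HepaRG cells in serum-free induction medium were exposed 48 h in duplicate to eight half-log concentrations up to 100 uM in 0.5% DMSO; mRNA measured by TaqMan qRT-PCR, normalized to ACTB, GAPDH, POLR2A; bidirectional fitting versus DMSO.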

Read-out in experiment [9]: Forkhead box O1 (FOXO1), FOXO1 (gene 2308)
As to the kind of experiment: LTEA_HepaRG_FOXO1: Life Technologies and Expression Analysis (LTEA) Assay for Forkhead box O1 (FOXO1) using HepaRG (AID 2283456). The gist of the method: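 Differentiated HepaRG cells, in serum-free induction medium with 0.5% DMSO, exposed 48 h in duplicate to 8-point half-log series from 100 uM. FOXO1 mRNA measured by TaqMan qRT-PCR, normalized to ACTB, GAPDH, POLR2A; bidirectional fit versus DMSO.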

Read-out in experiment [10]: growth arrest and DNA damage 45 (GADD45A), GADD45A (gene 1647)
Description: LTEA_HepaRG_GADD45A: Life Technologies and Expression Analysis (LTEA) Assay for growth arrest and DNA damage 45 (GADD45A) using HepaRG (AID 2283458). The gist of the method: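 Differentiated HepaRG cells were exposed in duplicate for 48 h in serum-free induction medium to 8-point half-log concentrations up to 100 uM in 0.5% DMSO. GADD45A mRNA was measured by TaqMan qRT-PCR, normalized to ACTB, GAPDH and POLR2A, with bidirectional fitting versus DMSO.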

Read-out in experiment [11]: Forkhead box O3 (FOXO3), FOXO3 (gene 2309)
Description: LTEA_HepaRG_FOXO3: Life Technologies and Expression Analysis (LTEA) Assay for Forkhead box O3 (FOXO3) using HepaRG (AID 2283459). The gist of the method: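 Differentiated human HepaRG cells, 48 h post-plating, exposed in duplicate for 48 h in serum-free induction medium; 8-point half-log series from 100 uM in 0.5% DMSO. FOXO3 mRNA by TaqMan qRT-PCR, normalized to ACTB/GAPDH/POLR2A; bidirectional fit versus DMSO.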

Read-out in experiment [12]: ABC Transporter (ABCB1), ABCB1 (gene 5243)
Description: LTEA_HepaRG_ABCB1: Life Technologies and Expression Analysis (LTEA) Assay for ABC Transporter (ABCB1) using HepaRG (AID 2283460). The gist of the method: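 HepaRG cells exposed in duplicate for 48 h in serum-free induction medium to eight half-log concentrations up to 100 uM in 0.5% DMSO. ABCB1 mRNA quantified by qRT-PCR, normalised to ACTB, GAPDH and POLR2A; fitted bidirectionally versus DMSO.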

Read-out in experiment [13]: growth arrest and DNA damage 45 (GADD45B), GADD45B (gene 4616)
As to the kind of experiment: LTEA_HepaRG_GADD45B: Life Technologies and Expression Analysis (LTEA) Assay for growth arrest and DNA damage 45 (GADD45B) using HepaRG (AID 2283461). The gist of the method: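 Differentiated HepaRG cells, plated 48 h then switched to serum-free induction medium, were exposed 48 h in duplicate to eight half-log concentrations from 100 uM in 0.5% DMSO; mRNA quantified by qRT-PCR, normalized to ACTB/GAPDH/POLR2A, bidirectional fit versus DMSO.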

Read-out in experiment [14]: ABC Transporter (ABCC3), ABCC3 (gene 8714)
Description: LTEA_HepaRG_ABCC3: Life Technologies and Expression Analysis (LTEA) Assay for ABC Transporter (ABCC3) using HepaRG (AID 2283462). The gist of the method: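 HepaRG cells in serum-free induction medium were exposed for 48 h in duplicate to 8-point half-log concentrations topping at 100 uM in 0.5% DMSO. ABCC3 mRNA was measured by qRT-PCR normalized to ACTB, GAPDH and POLR2A, with bidirectional fitting versus DMSO.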

Read-out in experiment [15]: ABC Transporter (ABCB11), ABCB11 (gene 8647)
As to the kind of experiment: LTEA_HepaRG_ABCB11: Life Technologies and Expression Analysis (LTEA) Assay for ABC Transporter (ABCB11) using HepaRG (AID 2283463). In short, it runs like this:
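Differentiated human HepaRG cells in serum-free induction medium, dosed in duplicate for 48 h. Eight-point half-log series from 100 uM in 0.5% DMSO; ABCB11 mRNA by qRT-PCR, normalized to ACTB, GAPDH, POLR2A, fitted bidirectionally versus DMSO.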

Read-out in experiment [16]: ABC Transporter (ABCC2), ABCC2 (gene 1244)
As to the kind of experiment: LTEA_HepaRG_ABCC2: Life Technologies and Expression Analysis (LTEA) Assay for ABC Transporter (ABCC2) using HepaRG (AID 2283464). In short, it runs like this:
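HepaRG cells were plated 48 h, switched to serum-free induction medium, then exposed in duplicate for 48 h to 8 concentrations (top 100 uM, half-log steps, 0.5% DMSO). ABCC2 mRNA was measured by qRT-PCR normalized to ACTB/GAPDH/POLR2A; bidirectional fitting versus DMSO.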

Read-out in experiment [17]: Broad substrate specificity ATP-binding cassette transporter ABCG2 (Homo sapiens) (UniProt Q9UNQ0)
Description: LTEA_HepaRG_ABCG2: Life Technologies and Expression Analysis (LTEA) Assay for ABC Transporter (ABCG2) using HepaRG (AID 2283465). The gist of the method:
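Differentiated HepaRG cells were exposed for 48 h in serum-free induction medium to 8 half-log concentrations, top 100 uM, in 0.5% DMSO. ABCG2 mRNA was measured by qRT-PCR, normalized to ACTB, GAPDH and POLR2A, with bidirectional fitting versus DMSO.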

Read-out in experiment [18]: Tumor necrosis factor receptor superfamily member 6 (Homo sapiens) (UniProt P25445)
Description: LTEA_HepaRG_FAS: Life Technologies and Expression Analysis (LTEA) Assay for Fas cell surface death receptor (FAS) using HepaRG (AID 2283447). In short, it runs like this: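 Differentiated HepaRG cells in serum-free induction medium were exposed 48 h to 8 half-log concentrations up to 100 uM in 0.5% DMSO, in duplicate. FAS mRNA was measured by qRT-PCR normalised to ACTB, GAPDH and POLR2A; bidirectional fit versus DMSO.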

“And” between values parts separate entries of the source, which are not always exact repeats. Identical values can stand only once. The source made the active and inactive calls. The calls were made as follows: active = hit-call score of the fitted dose curve at least 0.9, where 1 is the maximum; inactive = score below 0.9.

Chain of Fatty acid synthase (Homo sapiens) (P49327 whole entry, looked up): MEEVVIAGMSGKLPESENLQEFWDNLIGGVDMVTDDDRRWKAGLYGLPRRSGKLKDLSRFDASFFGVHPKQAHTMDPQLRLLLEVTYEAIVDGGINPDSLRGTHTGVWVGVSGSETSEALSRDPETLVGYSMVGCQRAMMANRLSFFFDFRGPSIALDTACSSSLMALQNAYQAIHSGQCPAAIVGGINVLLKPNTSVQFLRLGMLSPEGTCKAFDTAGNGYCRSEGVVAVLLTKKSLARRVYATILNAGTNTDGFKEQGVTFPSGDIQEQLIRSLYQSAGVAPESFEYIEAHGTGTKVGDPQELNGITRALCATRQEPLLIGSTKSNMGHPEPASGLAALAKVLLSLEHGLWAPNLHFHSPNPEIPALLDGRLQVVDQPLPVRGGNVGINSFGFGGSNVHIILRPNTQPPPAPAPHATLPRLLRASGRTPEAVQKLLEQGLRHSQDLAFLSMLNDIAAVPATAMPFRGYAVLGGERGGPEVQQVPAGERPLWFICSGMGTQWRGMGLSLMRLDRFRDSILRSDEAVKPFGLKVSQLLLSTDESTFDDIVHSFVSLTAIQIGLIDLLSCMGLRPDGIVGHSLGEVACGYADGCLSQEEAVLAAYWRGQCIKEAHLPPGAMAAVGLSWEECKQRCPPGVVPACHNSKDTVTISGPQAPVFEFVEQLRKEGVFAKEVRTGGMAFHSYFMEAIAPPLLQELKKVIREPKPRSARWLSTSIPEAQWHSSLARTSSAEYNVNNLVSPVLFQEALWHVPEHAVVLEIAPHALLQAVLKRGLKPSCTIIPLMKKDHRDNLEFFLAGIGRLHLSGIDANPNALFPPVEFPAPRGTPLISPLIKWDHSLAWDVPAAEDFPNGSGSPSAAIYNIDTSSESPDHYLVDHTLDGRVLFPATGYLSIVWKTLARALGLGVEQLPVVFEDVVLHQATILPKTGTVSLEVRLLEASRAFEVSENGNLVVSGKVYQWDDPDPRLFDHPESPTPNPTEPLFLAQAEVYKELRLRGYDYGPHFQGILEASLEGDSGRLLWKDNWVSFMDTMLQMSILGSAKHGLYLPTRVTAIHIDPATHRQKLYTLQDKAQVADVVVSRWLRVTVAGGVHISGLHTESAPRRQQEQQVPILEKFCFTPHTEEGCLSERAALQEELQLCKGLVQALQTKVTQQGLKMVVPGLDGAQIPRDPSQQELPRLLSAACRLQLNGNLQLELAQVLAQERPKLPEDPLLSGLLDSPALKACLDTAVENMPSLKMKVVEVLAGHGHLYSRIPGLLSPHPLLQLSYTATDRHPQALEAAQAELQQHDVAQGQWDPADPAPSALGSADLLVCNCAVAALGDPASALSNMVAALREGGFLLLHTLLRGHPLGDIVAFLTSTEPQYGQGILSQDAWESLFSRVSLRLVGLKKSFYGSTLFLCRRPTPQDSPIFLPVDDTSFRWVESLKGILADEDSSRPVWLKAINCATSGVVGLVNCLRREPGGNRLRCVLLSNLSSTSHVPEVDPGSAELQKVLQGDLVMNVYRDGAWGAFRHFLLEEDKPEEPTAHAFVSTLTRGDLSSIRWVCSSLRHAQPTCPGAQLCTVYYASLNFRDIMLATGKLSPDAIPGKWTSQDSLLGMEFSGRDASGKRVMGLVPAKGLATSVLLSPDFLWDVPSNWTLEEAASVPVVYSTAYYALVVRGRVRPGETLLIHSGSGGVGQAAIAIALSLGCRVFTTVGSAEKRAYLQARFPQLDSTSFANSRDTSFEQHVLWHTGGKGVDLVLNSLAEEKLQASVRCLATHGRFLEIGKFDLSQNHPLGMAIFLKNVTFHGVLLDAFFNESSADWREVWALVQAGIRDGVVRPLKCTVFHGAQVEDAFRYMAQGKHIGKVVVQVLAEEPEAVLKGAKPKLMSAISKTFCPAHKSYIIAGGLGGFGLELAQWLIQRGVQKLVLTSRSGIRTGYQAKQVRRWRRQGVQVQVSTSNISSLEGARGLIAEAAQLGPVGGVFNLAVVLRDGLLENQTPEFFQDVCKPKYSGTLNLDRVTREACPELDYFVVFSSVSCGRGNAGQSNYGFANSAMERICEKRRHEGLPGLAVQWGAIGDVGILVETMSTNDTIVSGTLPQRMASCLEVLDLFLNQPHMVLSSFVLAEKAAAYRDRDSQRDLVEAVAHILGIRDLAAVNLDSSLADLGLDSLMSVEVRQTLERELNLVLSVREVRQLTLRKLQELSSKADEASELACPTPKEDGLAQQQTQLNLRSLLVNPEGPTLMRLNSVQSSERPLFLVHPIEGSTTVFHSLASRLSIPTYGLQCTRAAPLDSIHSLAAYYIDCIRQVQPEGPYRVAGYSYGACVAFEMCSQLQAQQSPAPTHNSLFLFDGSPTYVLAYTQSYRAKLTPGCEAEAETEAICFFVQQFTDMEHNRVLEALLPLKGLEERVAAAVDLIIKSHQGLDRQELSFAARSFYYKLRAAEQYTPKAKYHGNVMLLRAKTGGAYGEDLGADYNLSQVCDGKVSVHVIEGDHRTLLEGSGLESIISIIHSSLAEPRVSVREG
Chain of Broad substrate specificity ATP-binding cassette transporter ABCG2 (Homo sapiens) (Q9UNQ0 whole entry, looked up): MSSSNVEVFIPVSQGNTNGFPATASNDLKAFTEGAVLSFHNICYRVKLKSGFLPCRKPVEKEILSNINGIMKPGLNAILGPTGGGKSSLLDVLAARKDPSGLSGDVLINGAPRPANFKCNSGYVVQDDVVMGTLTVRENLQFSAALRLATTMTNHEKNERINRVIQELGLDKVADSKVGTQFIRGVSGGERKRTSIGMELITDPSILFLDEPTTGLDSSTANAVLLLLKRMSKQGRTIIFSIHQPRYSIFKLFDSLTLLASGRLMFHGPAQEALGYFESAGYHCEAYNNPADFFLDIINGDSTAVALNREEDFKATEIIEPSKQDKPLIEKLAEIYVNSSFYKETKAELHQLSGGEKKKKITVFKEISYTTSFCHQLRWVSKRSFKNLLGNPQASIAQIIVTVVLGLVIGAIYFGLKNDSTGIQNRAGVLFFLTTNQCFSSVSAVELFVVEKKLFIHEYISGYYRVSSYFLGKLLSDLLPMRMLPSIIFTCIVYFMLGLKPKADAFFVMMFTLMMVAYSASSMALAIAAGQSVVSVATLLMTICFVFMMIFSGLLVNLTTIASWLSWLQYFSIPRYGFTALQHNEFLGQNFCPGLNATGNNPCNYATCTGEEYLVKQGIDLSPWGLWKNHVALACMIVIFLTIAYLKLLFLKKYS

For `CN(C)[C@@H]1C(=O)C(C(N)=O)=C(O)[C@@]2(O)C(=O)C3=C(O)c4c(O)cccc4[C@@](C)(O)[C@H]3[C@H](O)[C@@H]12`, the compound was classed as inactive in [1], in experiment [2], in experiment [3], in experiment [4], in experiment [5] and in experiment [6]. In addition, the call in experiment [8], in [9], in experiment [10], in [11], in experiment [12] and in experiment [13] was inactive. In addition, the compound was classed as inactive in [14], in [15], in experiment [16] and in experiment [17]. For the same compound, the concentration at half-maximal activity (AC50) in experiment [7] was 66.4 µM (active) and 18.3 µM (active).

Take `CCOP(=S)(Oc1cnc(C(C)(C)C)nc1)OC(C)C` (stereo not drawn): the outcome in [18], in experiment [2], in experiment [3], in [8], in [9] and in experiment [10] was inactive. The outcome in experiment [11], in [13], in experiment [14], in experiment [16] and in [17] was inactive. In addition, the AC50 in experiment [1] is 82.4 µM (active); in experiment [4], 50 µM (active); in [5], 5.63 µM (active); in experiment [6], 4.99 µM (active); in experiment [7], 35 µM (active); in experiment [12] it was 19.4 µM (active). Further, the concentration at half-maximal activity (AC50) in experiment [15] is 1.84 µM (active).

In the case of `CCCCOC(=O)c1ccccc1C(=O)O`, the compound was classed as inactive in experiment [1], in experiment [2], in experiment [3], in [4], in [5] and in [6]. Besides, the outcome in experiment [8], in [9], in experiment [10], in [11], in [12] and in experiment [13] was inactive. Besides, the call in [15], in experiment [16] and in experiment [17] was inactive. In addition, the AC50 in experiment [7] was 36.1 µM (active).

`CCC(CC)Nc1c([N+](=O)[O-])cc(C)c(C)c1[N+](=O)[O-]`: the result in experiment [1], in [2], in experiment [3], in experiment [4], in [5] and in [6] was inactive. In addition, the call in experiment [8], in experiment [9], in experiment [10], in [11], in [12] and in [13] was inactive. Besides, the outcome in [14], in experiment [15] and in experiment [16] was inactive. For the same compound, the AC50 in [7] is 29.8 µM (active); in [17] it was 60.6 µM (active).

Turning to `Cc1nn(-c2cc(NS(C)(=O)=O)c(Cl)cc2Cl)c(=O)n1C(F)F`, the compound was called inactive in experiment [1], in experiment [3], in experiment [4], in experiment [5], in [6] and in experiment [8]. The compound was called inactive in experiment [9], in experiment [10], in experiment [11], in [13], in experiment [14] and in experiment [17]. For the same compound, the results for the AC50 in experiment [7], in [12] and in [16] were 50 µM (active), 8.21 µM (active) and 13.6 µM (active), respectively.

A word on the AC50: it is the midpoint of the concentration-response curve, whichever way the signal moves.

For the origin of these results see PubChem BioAssay (EPA / NIEHS).
